What follows are molecules tested on WEE1. Details: concentration: 1 μM, replicates: in singlicate; n = 1.
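Further: KINOMEscan kinase panel screen.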

Row | Compound | %Inh
1 | CC(C)(C)OC(=O)NC1CCCN(c2cc(-c3ccc4c(N)n[nH]c4c3)nc(N)n2)C1 (stereo not drawn) [GSK2286096] | 17%
2 | Fc1cccc(COc2ccc(Nc3ncnc4sc(-c5ccc[nH]5)cc34)cc2Cl)c1 [GW707818] | 6%
3 | COc1cc2c(Nc3cccc(NC(=O)c4ccccc4)c3)ncnc2cc1OCCCN1CCOCC1 [GSK223810] | 0%
4 | O=C(c1ccc(-c2cc(-c3c[nH]nc3-c3ccccn3)ccn2)cc1)N1CCCC1 [GW792479] | 30%
5 | Cc1ccc(C)c(NC(=O)NCCNc2ccnc(Nc3ccc(F)cc3)n2)c1 [GSK1379878] | 8%
6 | CC(=O)Nc1n[nH]c2ncc(-c3ccccc3)cc12 [SB-548492] | 0%
7 | Cl.Cn1ccc(-c2cccc(Nc3ccnc4cc(-c5nccs5)ccc34)c2)n1 [GW525701] | 11%
8 | O=C(CCO)NCCn1ccc2ncnc(Nc3ccc(Oc4cccc(C(F)(F)F)c4)c(Cl)c3)c21 | 1%
9 | O=C(Nc1n[nH]c2nc(-c3ccco3)c(Br)cc12)c1ccc(CN2CCCC2)cc1.O=C(O)[C@H](O)[C@@H](O)C(=O)O [SB-742352] | 0%
10 | Oc1ccc2ncnc(Nc3ccc(OCc4ccccc4)cc3)c2c1 [GI262866] | 0%
11 | NC(=O)c1sc(-n2cnc3ccccc32)cc1OCc1ccccc1F [GSK1024306] | 7%
12 | Fc1cccc(COc2ccc(Nc3ncnc4nn5ccccc5c34)cc2Cl)c1 [GW689066] | 0%
13 | O=c1cc(N2CCOCC2)nc2n(Cc3cccc(Cl)c3)ccn12 [GSK2296823] | 0%
14 | O=C(Nc1ccccc1)Nc1ccc(Oc2ccc3nccn3n2)cc1 | 3%
15 | Fc1cccc(COc2ccc(Nc3ncnc4cc[nH]c34)cc2Cl)c1 | 12%
16 | COc1ccc(-c2nc3n(c2-c2ccncc2)CCC3)cc1 [SKF-104493] | 0%
17 | C[C@@H]1CCN(C(=O)CO)C[C@@H]1N(C)c1ncnc2[nH]ccc12 | 0%
18 | FC(F)(F)c1ccc(-c2nn3ncccc3c2-c2ccnc(Nc3cccc(C(F)(F)F)c3)n2)cc1 [GW828205] | 5%

Row | Compound | %Inh
19 | CSc1nn2c(=O)cc(N3CCOCC3)nc2n1Cc1cccc(Cl)c1Cl [GSK2347225] | 29%
20 | Cl.c1ccc(Cn2ccc3cc(Nc4ncnc5ccccc45)ccc32)cc1 [GW275568] | 12%
21 | CCCc1ccc(S(=O)(=O)NC2CCN(c3ccnc(Nc4ccc(OC)cc4)n3)C2)cc1 (stereo not drawn) [GSK1379737] | 12%
22 | CCn1c(-c2ccncc2)nc2cnccc21 [SB-735216] | 0%
23 | Nc1nc(-c2ccc3c(N)n[nH]c3c2)cc(N2CCCCC2)n1 [GSK2228768] | 39%
24 | COC(=O)c1cccc(NC(=O)NCCNc2ccnc(Nc3ccc(F)cc3)n2)c1 [GSK1379883] | 39%
25 | CC(C)(C)c1ccc(-n2cnc3c(N)ncnc32)cc1 [SKF-97263] | 0%
26 | Cc1cc(N2CCC(NS(=O)(=O)c3ccc(F)cc3)CC2)nc(Nc2cccc(C#N)c2)n1.O=C(O)C(F)(F)F [GSK1653537] | 10%
27 | CCC(CC)(CC)n1cnc2c(N)ncnc21 [SKF-97620] | 9%
28 | OCCOCCn1ccc2ncnc(Nc3ccc(Oc4cccc(Cl)c4)c(Cl)c3)c21 | 0%
29 | COc1ccc(Nc2nccc(N3CCC(NC(=O)c4cccc(NC(C)=O)c4)C3)n2)cc1 (stereo not drawn) [GSK1379732] | 5%
30 | Cc1ccc(O)cc1Nc1cc(C(F)(F)F)nc2ccc(-c3ccncc3)cc12 [GW630823] | 0%
31 | Cn1ccc2ncnc(Nc3ccc(Oc4cccc(Cl)c4)c(Cl)c3)c21 | 0%
32 | Clc1cc(Nc2ncnc3cc[nH]c23)ccc1OCc1ccccn1 | 0%
33 | O=C(NCCCN1CCCC1=O)c1cnc(NCc2cc(Cl)ccc2Cl)nc1NC1CCNCC1 | 0%
34 | COc1ccc(Nc2nccc(N3CCC(NC(=O)Nc4ccc5c(c4)OCO5)C3)n2)cc1 (stereo not drawn) [GSK1379745] | 12%
35 | Fc1ccc(Nc2nccc(-c3c(-c4ccc(Cl)cc4)nn4ncccc34)n2)cc1F [GW829058] | 10%
36 | C[C@H]1CC[C@@H](C(=O)Nc2ccccc2)CN1c1cc(-c2ccc3c(N)n[nH]c3c2)nc(N)n1 [GSK2283293] | 11%
